Hit rate of the full screen: of about 57,000 compounds, about 200 (0.35%) were called active.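 The calls were made as follows: active = mean inhibition of replicates at least 50% and every single replicate also reaching 50%; inconclusive = mean inhibition at least 50% but some replicate falls below 50%; inactive = mean inhibition under 50%.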 Only a selection was taken, and actives are over-represented in it overall.
Target: Histone-lysine N-methyltransferase EZH2 (Homo sapiens) (UniProt Q15910)
Test: EZH2/PRC2 methyltransferase inhibitors, primary screen, biochemical, DELFIA time-resolved fluorescence, single point (AID 651548);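 also: dimethyl H3K27 on biotinylated H3 21-44 peptide detected by antibody; plate controls were median neutral control wells for no effect and median positive control wells for full effect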
Conditions: PRC2 H3K27 methylation, DELFIA TRF, 1 h; at 12.5 µM; stronger effect = higher value

Sequence of Histone-lysine N-methyltransferase EZH2 (Homo sapiens) (Q15910 whole entry, looked up): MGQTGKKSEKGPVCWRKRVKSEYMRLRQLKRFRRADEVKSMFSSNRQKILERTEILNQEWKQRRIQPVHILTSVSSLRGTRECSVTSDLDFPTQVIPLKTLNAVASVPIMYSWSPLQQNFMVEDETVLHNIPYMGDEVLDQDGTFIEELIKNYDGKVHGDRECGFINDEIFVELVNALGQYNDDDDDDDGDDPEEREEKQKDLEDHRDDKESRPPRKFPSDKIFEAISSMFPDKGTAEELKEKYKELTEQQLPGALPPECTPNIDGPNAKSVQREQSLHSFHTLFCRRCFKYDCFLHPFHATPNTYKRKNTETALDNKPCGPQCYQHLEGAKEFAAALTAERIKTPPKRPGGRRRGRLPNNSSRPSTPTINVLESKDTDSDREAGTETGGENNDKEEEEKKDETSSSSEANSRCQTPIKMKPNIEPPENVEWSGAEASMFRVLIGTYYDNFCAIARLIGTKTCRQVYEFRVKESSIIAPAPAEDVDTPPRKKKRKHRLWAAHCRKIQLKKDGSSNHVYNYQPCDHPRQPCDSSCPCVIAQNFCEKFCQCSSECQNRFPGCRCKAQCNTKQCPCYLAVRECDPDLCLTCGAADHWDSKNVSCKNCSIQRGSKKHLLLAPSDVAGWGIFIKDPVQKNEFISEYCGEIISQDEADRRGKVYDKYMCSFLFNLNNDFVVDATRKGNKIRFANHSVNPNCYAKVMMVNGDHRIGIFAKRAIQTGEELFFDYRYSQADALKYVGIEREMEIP

| Compound | inhibition |
| --- | --- |
| C[C@H](NC(=O)C[C@@H]1C[C@@H]2c3cc(NC(=O)Nc4ccc(C(F)(F)F)cc4)ccc3O[C@@H]2[C@H](CO)O1)c1ccccc1 | -10.9% (inactive) |
| CCC(=O)N1C[C@@H](C)[C@H](OC)CN(C)C(=O)c2ccc(NC(=O)NC(C)C)cc2OC[C@H]1C | 5.57% (inactive) |
| CCCCc1nn(-c2ccccc2C(F)(F)F)c(=O)n1Cc1ccc(-c2ccccc2S(=O)(=O)NC(=O)c2sccc2C)cc1 | 62% (active) |
| O=C(C[C@@H]1C[C@H]2c3cc(NC(=O)CC4CC4)ccc3O[C@H]2[C@@H](CO)O1)NCc1ccc2c(c1)OCO2 | -6.28% (inactive) |
| CCCN(C)C[C@H]1OCCCC[C@H](C)Oc2ccc(NS(=O)(=O)c3ccc(C)cc3)cc2C(=O)N([C@@H](C)CO)C[C@H]1C | -43.7% (inactive) |
| COc1cccc(S(=O)(=O)N[C@H]2C=C[C@@H](CC(=O)NCc3ccc(F)cc3)O[C@@H]2CO)c1 | 13.3% (inactive) |
| O=C(NCC[C@@H]1CC[C@@H](NC(=O)C2CCCC2)[C@H](CO)O1)c1cnccn1 | -12% (inactive) |
| COc1ccccc1-c1cn(CC[C@H]2CC[C@@H](NC(=O)Cc3ccccn3)[C@@H](CO)O2)nn1 | 9.32% (inactive) |
| C[C@H](O)C#Cc1ccc2c(c1)O[C@H](CN(C)C(=O)C1CC1)[C@@H](C)CN([C@H](C)CO)S2(=O)=O | 7.79% (inactive) |
| C[C@H]1CN([C@@H](C)CO)S(=O)(=O)c2ccc(-c3cccnc3)cc2O[C@H]1CN(C)C(=O)C1CCCCC1 | 0.754% (inactive) |
| CC1=COC(O[C@@H]2O[C@H](CO)[C@@H](O)[C@H](O)[C@H]2O)C2C1CC(O)C2CO (some centres not stated) | 58.6% (active) |
| O=C(CCN1CCCCC1)N[C@H]1CC[C@H](CCNS(=O)(=O)c2ccc(F)cc2)O[C@@H]1CO | 4.74% (inactive) |
| CO[C@@H]1CN(C)C(=O)c2cc(NC(C)=O)ccc2OC[C@@H](C)N(C(=O)NC2CCCCC2)C[C@H]1C | 3.91% (inactive) |
| CC(C)NC(=O)N[C@@H]1CC[C@H](CCn2cc(-c3ccccc3)nn2)O[C@H]1CO | 6.84% (inactive) |
| O=C(O)CCCc1ccccc1 | -7.51% (inactive) |
| CC(C)NC(=O)N[C@@H]1C=C[C@@H](CC(=O)N2CCCCC2)O[C@@H]1CO | 7.89% (inactive) |
| O=C(N[C@H]1CC[C@@H](CCNS(=O)(=O)c2cccc(Cl)c2)O[C@@H]1CO)c1ccncc1 | 4.59% (inactive) |
| CO[C@@H]1CN(C)C(=O)c2cc(NC(=O)c3ccno3)ccc2OC[C@@H](C)N(S(C)(=O)=O)C[C@@H]1C | 4.22% (inactive) |
| C/C=C/c1ccc2c(c1)O[C@H](CN(C)C(=O)C1CCCCC1)[C@@H](C)CN([C@@H](C)CO)S2(=O)=O | 13.7% (inactive) |
| O=C(NCC[C@H]1CC[C@@H](NC(=O)c2ccncc2)[C@@H](CO)O1)Nc1ccc(Cl)cc1 | 1.17% (inactive) |
| CCC(=O)Nc1ccc2c(c1)C(=O)N(C)C[C@H](OC)[C@@H](C)CN(Cc1cccnc1)[C@H](C)CO2 | 2.36% (inactive) |

| Compound | inhibition |
| --- | --- |
| CN1CCN(C(=O)C[C@@H]2C[C@@H]3c4cc(NC(=O)c5ccc6c(c5)OCO6)ccc4O[C@@H]3[C@H](CO)O2)CC1 | -2.8% (inactive) |
| O=C(N[C@H]1CC[C@H](CCNS(=O)(=O)c2ccc(F)cc2)O[C@H]1CO)C1CCCC1 | -3.3% (inactive) |
| COc1ccc(NC(=O)N[C@H]2CC[C@@H](CCNS(=O)(=O)c3cccc(Cl)c3)O[C@H]2CO)cc1 | -37.3% (inactive) |
| CN(C)Cc1cn(CC[C@H]2CC[C@H](NC(=O)Nc3ccccc3F)[C@@H](CO)O2)nn1 | 24.4% (inactive) |
| C[C@@H]1CN([C@H](C)CO)S(=O)(=O)c2ccc(C#CC3(O)CCCC3)cc2O[C@@H]1CN(C)C(=O)c1cccnc1 | 5.12% (inactive) |
| O=C(CN1CCOCC1)N[C@@H]1CC[C@@H](CCn2cc(C3CCCCC3)nn2)O[C@@H]1CO | 3.73% (inactive) |
| OC[C@H]1O[C@@H](OCc2ccccc2)[C@H](O[C@@H]2OC[C@](O)(CO)[C@H]2O)[C@@H](O)[C@@H]1O | 10.5% (inactive) |
| CNC[C@H]1OCCCC[C@H](C)Oc2ccc(NS(C)(=O)=O)cc2C(=O)N([C@@H](C)CO)C[C@H]1C | 5.37% (inactive) |
| CCCNC(=O)Nc1ccc2c(c1)OC[C@H](C)N(Cc1ccccc1)C[C@H](C)[C@H](OC)CN(C)C2=O | -21.6% (inactive) |
| O=C(C[C@@H]1C[C@@H]2c3cc(NC(=O)C4CCC4)ccc3O[C@@H]2[C@@H](CO)O1)NCCN1CCCCC1 | -3.85% (inactive) |
| CCCNC(=O)Nc1ccc2c(c1)C(=O)N(C)C[C@@H](OC)[C@H](C)CN(C(=O)C1CCCCC1)[C@H](C)CO2 | 4.24% (inactive) |
| COc1ccccc1NC(=O)N[C@H]1CC[C@H](CCNS(=O)(=O)c2ccc(Cl)cc2)O[C@H]1CO | 47.2% (inactive) |
| C[C@@H]1CN([C@@H](C)CO)C(=O)c2cc(Br)cnc2O[C@H]1CN(C)Cc1ccc(-c2ccccc2)cc1 | 32.3% (inactive) |
| C[C@@H]1CN([C@H](C)CO)S(=O)(=O)c2ccc(C#Cc3ccccc3F)cc2O[C@@H]1CN(C)C(=O)c1ccc2c(c1)OCO2 | -7.72% (inactive) |
| CCCNC(=O)N1C[C@@H](C)[C@@H](OC)CN(C)C(=O)c2ccc(NC(=O)CCC)cc2OC[C@H]1C | -3.61% (inactive) |
| O=C(C[C@@H]1C[C@@H]2c3cc(NC(=O)Nc4ccc(F)cc4)ccc3O[C@@H]2[C@H](CO)O1)NCC(F)(F)F | -13.1% (inactive) |
| CC(C)(C)S(=O)N1Cc2cc(C(=O)O)nc(-c3cccc(-c4cc5ccccc5o4)c3)c2[C@@H]1CCO (some centres not stated) | 9.63% (inactive) |
| O=C(Nc1ccccc1F)N[C@@H]1C=C[C@H](CC(=O)N2CCCCC2)O[C@@H]1CO | -6.07% (inactive) |
| C[C@@H]1CN([C@@H](C)CO)S(=O)(=O)c2ccc(-c3ccc(C#N)cc3)cc2O[C@H]1CN(C)Cc1ccccn1 | 5.38% (inactive) |
| COC(=O)C1=CO[C@@H](O[C@@H]2O[C@H](CO)[C@@H](O)[C@H](O)[C@H]2O)[C@@H]2[C@@H](C)[C@@H](OC(=O)C3=CO[C@@H](O[C@@H]4O[C@H](CO)[C@@H](O)[C@H](O)[C@H]4O)[C@@H]4[C@@H](C)[C@@H](OC(C)=O)C[C@H]34)C[C@H]12 | -4.29% (inactive) |
| COc1ccc(CN2C[C@@H](C)[C@H](OC)CN(C)C(=O)c3cc(NC(C)=O)ccc3OC[C@@H]2C)cc1 | -2.6% (inactive) |

| Compound | inhibition |
| --- | --- |
| COCC(=O)Nc1ccc2c(c1)OC[C@H](C)N(Cc1ccccc1OC)C[C@@H](C)[C@@H](OC)CN(C)C2=O | -9.26% (inactive) |
| CO[C@H]1CN(C)C(=O)c2cc(NC(=O)C3CCCC3)ccc2OC[C@@H](C)N(C(=O)CC2CC2)C[C@@H]1C | 4.88% (inactive) |
| CCNC(=O)C[C@@H]1CC[C@@H](NC(=O)NC2CCCCC2)[C@H](CO)O1 | -1.26% (inactive) |
| C[C@@H](NC(=O)C[C@@H]1C[C@@H]2c3cc(NC(=O)c4cccnc4)ccc3O[C@@H]2[C@H](CO)O1)c1ccccc1 | 4.89% (inactive) |
| CO[C@@H](CN(C)C(=O)c1ccc2c(c1)OCO2)[C@@H](C)CN([C@H](C)CO)S(=O)(=O)c1ccccc1 | -0.585% (inactive) |
| CC1=CCC(C(C)(C)O[C@@H]2O[C@H](COC(=O)c3cc(O)c(O)c(O)c3)[C@@H](O)[C@H](O)[C@H]2O)CC1 (some centres not stated) | 91.8% (active) |
| CN(C)C(=O)C[C@H]1CC[C@H](NC(=O)NC2CCCC2)[C@@H](CO)O1 | 6.6% (inactive) |
| CNC[C@@H]1Oc2cc(C#CC3(O)CCCC3)ccc2S(=O)(=O)N([C@@H](C)CO)C[C@H]1C | -0.413% (inactive) |
| CCCN(C)C[C@H]1OCCCC[C@@H](C)Oc2ccc(NC(=O)Nc3ccc(F)cc3)cc2C(=O)N([C@@H](C)CO)C[C@H]1C | 18.6% (inactive) |
| COc1ccc(CNC(=O)C[C@H]2CC[C@H](NC(=O)Nc3ccc4c(c3)OCO4)[C@H](CO)O2)cc1 | 13.2% (inactive) |
| C[C@@H]1CN([C@@H](C)CO)C(=O)c2cc(C3=CCCC3)cnc2O[C@H]1CN(C)C(=O)c1ccccn1 | -1.13% (inactive) |
| C/C=C1/[C@H](O[C@@H]2O[C@H](CO)[C@@H](O)[C@H](O)[C@H]2O)OC=C2C(=O)O[C@@H]3C[C@@H](C(C)CO)[C@H](COC(=O)C[C@H]21)[C@H]3C (some centres not stated) | -12.8% (inactive) |
| CC(C)NC(=O)Nc1ccc2c(c1)CC(=O)N([C@H](C)CO)C[C@H](C)[C@@H](CN(C)C(=O)Nc1ccc(F)cc1)O2 | -14.2% (inactive) |
| C[C@@H]1CCCCO[C@@H](CN(C)Cc2ccncc2)[C@H](C)CN([C@H](C)CO)C(=O)c2cc(NC(=O)CCC(F)(F)F)ccc2O1 | 0.938% (inactive) |
| COCC(=O)Nc1ccc2c(c1)C(=O)N(C)C[C@H](OC)[C@@H](C)CN(CC1CC1)[C@@H](C)CO2 | 9.52% (inactive) |
| CO[C@@H]1CN(C)C(=O)c2cc(NC(=O)c3cnccn3)ccc2OC[C@@H](C)N(C(=O)C2CC2)C[C@@H]1C | 3.91% (inactive) |
| CC(C)NC(=O)N(C)C[C@H]1Oc2ncc(-c3ccccc3F)cc2C(=O)N([C@@H](C)CO)C[C@@H]1C | -0.301% (inactive) |
| CO[C@H]1CN(C)C(=O)c2cc(NS(=O)(=O)c3ccccc3)ccc2OC[C@H](C)NC[C@@H]1C | 3.07% (inactive) |
| CO[C@@H]1CN(C)C(=O)c2cc(NC(=O)C3CCC3)ccc2OC[C@H](C)N(C(=O)CN(C)C)C[C@@H]1C | -0.841% (inactive) |
| O=C(C[C@H]1C[C@H]2c3cc(NC(=O)CC4CC4)ccc3O[C@H]2[C@H](CO)O1)NCc1ccccc1 | -28.9% (inactive) |

Reference: PubChem BioAssay AID651548 (Broad Institute, 2012)
